# Reference: ChEMBL document CHEMBL3988442, “University of Dundee, Small-Polar-MMV Screening Library” (2021)
# About 1,000 (1.4%) of roughly 69,000 compounds showed an effect of 50% or more. Shown is part of a subset that was picked to be rich in strong results.
# Test system: Leishmania donovani
# Assay: Leishmania intramacrophage assay
# Format: functional, organism-based
# Parameters: scale not given: in the data most compounds retested in dose-response had high values
smiles,measurement,setting,value
Cc1ccc(CN2CCCC3(CCCCN3S(C)(=O)=O)C2)s1.O=C(O)C(F)(F)F (stereo not given),Percent Effect,"30.3 µM, […]",8.751%
Cn1cnnc1C1CCCN(C(=O)NCCCn2cccn2)C1 (stereo not given),Percent Effect,30 µM,24.48%
Cn1cnnc1SCc1cc2c(cc1Br)OCO2,Percent Effect,"30.3 µM, […]",-1.981%
CN(C(=O)c1cccc(OCC(F)F)n1)c1ccc2c(c1)CCO2,Percent Effect,"30.3 µM, […]",24.43%
O=C(C1SCCc2sccc21)N1CCN(CCO)CC1 (stereo not given),Percent Effect,"30 µM, 30.03 µM",-7.988%
Cc1cc(N(C)C)nc(C2(C)CCCN2C(=O)c2ccn(C)n2)n1 (stereo not given),Percent Effect,"30.3 µM, […]",1.341%
COc1ccc(OCCN(C)S(=O)(=O)N2CCOCC2)cc1,Percent Effect,"30.3 µM, […]",11%
CC(C)NC(=O)c1ccc2nnc(C3CN(C)CCN3C)n2c1.O=C(O)C(F)(F)F.O=C(O)C(F)(F)F (stereo not given),Percent Effect,"30.3 µM, […]",-3.873%
COc1c(CNCc2cccc(Cn3cccn3)c2)c(C)nn1C,Percent Effect,30 µM,41.23%
COc1c(CNCc2cccc(Cn3ccnc3)c2)c(C)nn1C,Percent Effect,"30 µM, 30.03 µM",57.06%
COc1c(CNCc2cccc(Cn3ccnc3C)c2)c(C)nn1C.Cl,Percent Effect,30 µM,52.6%
COc1c(CNCc2ccc(C(=O)N(C)C(C)C)cc2)c(C)nn1C,Percent Effect,30 µM,21.5%
COc1c(CNCc2cccc(CN(C)C)c2)c(C)nn1C.Cl,Percent Effect,"30 µM, 30.03 µM",41.69%
COc1c(CNCc2ccc(C(=O)N(C)C)cc2)c(C)nn1C.Cl,Percent Effect,"30 µM, 30.03 µM",56.22%
COc1c(CNCc2ccccc2Cn2ccnc2)c(C)nn1C,Percent Effect,30 µM,42.31%
COc1c(CNCc2ccc(Cn3ccnc3)cc2)c(C)nn1C,Percent Effect,30 µM,38.9%
COc1c(CNCc2cccc(C(=O)N(C)C)c2)c(C)nn1C,Percent Effect,30 µM,37.17%
O=C(CN1CCCC(c2ccc(C(=O)O)cc2)C1)NC1CC1 (stereo not given),Percent Effect,"30 µM, 30.03 µM",23.13%
Cc1ccc2cc(C(=O)N3CCCC3Cn3cccn3)[nH]c2c1 (stereo not given),Percent Effect,"30.3 µM, […]",22.94%
Cc1cnn(CCNCc2ccc(OCc3cccnc3)cc2)c1,Percent Effect,30 µM,27.42%
CN(C)C(=O)N1CCOCC2(CCN(c3ccccn3)C2)C1.O=C(O)C(F)(F)F (stereo not given),Percent Effect,"30 µM, 30.03 µM",18.14%
O=S1(=O)c2ccccc2C(O)CN1CCO (stereo not given),Percent Effect,"30.3 µM, […]",5.205%
CCN(CC)c1ccc2ccc(C(=O)N3CCCCO3)cn12.O=C(O)C(F)(F)F,Percent Effect,"30.3 µM, […]",27.79%
CCN(CC)c1ccc2ccc(C(=O)O)cn12,Percent Effect,"30.3 µM, […]",18.9%
Cc1nc(-c2ccc(S(=O)(=O)N3CCOCC3)cc2)co1,Percent Effect,"30.3 µM, […]",23.37%
Cc1nn(C)cc1CN1C[C@@H]2CC[C@H](C1)N(Cc1c(C)noc1C)C2=O,Percent Effect,"30.3 µM, […]",16.01%
CCCN1CCC(c2nc3ccc(-c4cccc(OC)c4)cn3n2)CC1.O=C(O)C(F)(F)F,Percent Effect,"30.3 µM, […]",66.14%
CC(=O)N1CCC(c2nc3ccc(NC4CCC4)cn3n2)CC1.O=C(O)C(F)(F)F,Percent Effect,"30.3 µM, […]",40.49%
CCCN1CCC(c2nc3ccc(-c4ccccc4)cn3n2)CC1.O=C(O)C(F)(F)F,Percent Effect,"30.3 µM, […]",22.28%
CCCN1CCC(c2nc3ccc(-c4cccc(F)c4)cn3n2)CC1.O=C(O)C(F)(F)F,Percent Effect,"30.3 µM, […]",49.02%
CCCN1CCC(c2nc3ccc(-c4ccncc4)cn3n2)CC1.O=C(O)C(F)(F)F.O=C(O)C(F)(F)F,Percent Effect,"30.3 µM, […]",22.97%
CCN1CCC(c2nc3ccc(NC(C)C)cn3n2)CC1.O=C(O)C(F)(F)F,Percent Effect,"30 µM, 30.03 µM",14.23%
CCN1CCC(c2nc3ccc(NC4CCC4)cn3n2)CC1.O=C(O)C(F)(F)F,Percent Effect,"30.3 µM, […]",53.52%
CN1CCC(c2nc3ccc(-c4ccccc4)cn3n2)CC1.O=C(O)C(F)(F)F,Percent Effect,"30.3 µM, […]",26.64%
CN1CCC(c2nc3ccc(-c4cccc(F)c4)cn3n2)CC1.O=C(O)C(F)(F)F,Percent Effect,"30.3 µM, […]",56.26%
Cc1cnn(CC2CN(CC(=O)N3CCc4ccccc43)CCO2)c1 (stereo not given),Percent Effect,"30 µM, 30.03 µM",26.31%
CCCN(C(=O)c1cnns1)C1CCCN(Cc2ccccc2)C1 (stereo not given),Percent Effect,"30.3 µM, […]",15.37%
CCn1c(C)cc(C(=O)NCc2cccc(S(=O)(=O)NC)c2)c1C,Percent Effect,"30.3 µM, […]",-2.214%
C[C@@H]1CN(CCC(=O)N(C)Cc2ccccc2)C[C@@]1(O)C1CCC1,Percent Effect,"30.3 µM, […]",54.72%
CN(Cc1ccccc1)C(=O)CCN1CCC2(CC1)[C@H](O)C[C@@H]2O,Percent Effect,"30.3 µM, […]",16.81%
C[C@@H]1CN(CCC(=O)N(C)Cc2ccccc2)CC[C@@]1(O)C1CCC1,Percent Effect,"30.3 µM, […]",-42.91%
CC(C)Nc1cccc(CC2CCN(C)C2)n1.O=CO (stereo not given),Percent Effect,"30.3 µM, […]",8.612%
Cc1noc(C)c1CC(=O)NCC(C(C)C)N1CCOCC1 (stereo not given),Percent Effect,"30.3 µM, […]",13.16%
CS(=O)(=O)N1C[C@@H]2CC[C@H](C1)N(C(=O)CCc1ccsc1)C2,Percent Effect,"30.3 µM, […]",42.41%
CC(C)C1SCC(=O)Nc2c1cnn2-c1ccc(Cl)cc1 (stereo not given),Percent Effect,"30.3 µM, […]",63.84%
CC(C)C1SCC(=O)Nc2c1cnn2-c1ccc(F)cc1 (stereo not given),Percent Effect,"30.3 µM, […]",-10.63%
COc1ccc(-n2ncc3c2NC(=O)CSC3C(C)C)cc1 (stereo not given),Percent Effect,"30.3 µM, […]",23.81%
Cc1cc(C)c(CNC(=O)N2CCCN(C(=O)C(C)C)CC2)c(C)c1,Percent Effect,"30.3 µM, […]",-55.36%
COc1cc(NC2CCS(=O)(=O)C2)ncn1 (stereo not given),Percent Effect,"30.3 µM, […]",-35.33%
O=C(NCC1CCC1)c1cccc(CN2CCS(=O)(=O)CC2)c1,Percent Effect,"30.3 µM, […]",14.97%
CC(C)(C)NC(=O)c1cccc(CN2CCS(=O)(=O)CC2)c1,Percent Effect,"30.3 µM, […]",61.43%
Cc1nn(C)c(C)c1NC(=O)c1cccc(CN2CCS(=O)(=O)CC2)c1,Percent Effect,"30.3 µM, […]",17.24%
CN1CCO[C@@H]2CN(S(=O)(=O)c3ccccc3)C[C@@H]2C1.O=C(O)C(F)(F)F,Percent Effect,"30.3 µM, […]",29.49%
OCC1CCCN1c1cc(NCCc2ccccn2)ncn1 (stereo not given),Percent Effect,"30.3 µM, […]",47.66%
OCC1CCCN1c1cc(NCCNc2cccnn2)ncn1 (stereo not given),Percent Effect,"30.3 µM, […]",20.93%
OCC1CCCN1c1cc(NCCc2ccsc2)ncn1 (stereo not given),Percent Effect,"30.3 µM, […]",-26.43%
OCC1CCCN1c1cc(NCCNc2ccccn2)ncn1 (stereo not given),Percent Effect,"30 µM, 30.03 µM",16.04%
OCC1CCCN1c1cc(NCCc2nccs2)ncn1 (stereo not given),Percent Effect,"30.3 µM, […]",55.11%
OCC1CCCN1c1cc(NCc2ccccn2)ncn1 (stereo not given),Percent Effect,"30.3 µM, […]",50.11%
NC(=O)[C@@H]1CCCN1C(=O)c1csc(-c2ccc(C(F)(F)F)cc2)n1,Percent Effect,"30.3 µM, […]",24.55%
CNC(=O)c1cc(OC)c(OC)cc1N(C)S(C)(=O)=O,Percent Effect,"30.3 µM, […]",-11.85%
COc1ccc(CCCC(=O)NCc2c(C)noc2C)cc1F,Percent Effect,"30.3 µM, […]",0.2518%
Cc1cc(C)cc(C(=O)NCc2ncnn2C)c1,Percent Effect,"30.3 µM, […]",-3.252%
COC(=O)CCNC(=O)c1nnn(-c2ccc(F)cc2)c1C1CC1,Percent Effect,"30.3 µM, […]",23.19%
COc1cccc(CNCc2ccc(F)c(Cl)c2)c1O,Percent Effect,"30.3 µM, […]",3.534%
COc1cccc(CNCc2ccc(F)cc2Cl)c1O,Percent Effect,"30.3 µM, […]",50.12%
COc1cccc(CNCc2ccccc2Cl)c1O,Percent Effect,"30.3 µM, […]",11.74%
COCCCC(=O)N(C)c1ccc(F)c(Cl)c1,Percent Effect,"30.3 µM, […]",10.71%
O=c1oc(-c2ccc(F)cc2)nn1CN1CCCCC1,Percent Effect,30 µM,11.98%
COCCNC(=O)c1sc(Nc2ccc(Cl)cn2)nc1C,Percent Effect,"30 µM, 30.03 µM",-6.179%
COCC1CN(c2ccc(C)nn2)Cc2cnn(C)c21.O=C(O)C(F)(F)F.O=C(O)C(F)(F)F (stereo not given),Percent Effect,"30.3 µM, […]",1.62%
CCc1nc2c(N3CCC4(CC3)CNC(=O)C4)ncnc2o1,Percent Effect,"30.3 µM, […]",11.46%
CCc1nc2c(N3CCC4(CC3)CC(=O)N(CC)C4)ncnc2o1,Percent Effect,"30.3 µM, […]",0.202%
CCc1nc2c(N3CCC4(CC3)CC(=O)N(CC(C)C)C4)ncnc2o1,Percent Effect,"30.3 µM, […]",71.44%
CCOCC(=O)N1CCOCC2(CCN(c3ncccn3)C2)C1.O=C(O)C(F)(F)F (stereo not given),Percent Effect,"30.3 µM, […]",-3.02%
OCCC1CN(C2CCC2)CCN1C1CCCC1 (stereo not given),Percent Effect,"30 µM, 30.03 µM",24.92%
Clc1ccccc1CCN1CCN(c2ccc3nncn3n2)CC1,Percent Effect,30 µM,7.685%
O=C(CN1CCCC(c2ccn[nH]2)C1)Nc1nc2c(s1)CCC2 (stereo not given),Percent Effect,"30.3 µM, […]",51.08%
O=C(CN1CCCC(c2ccn[nH]2)C1)N1CCCc2ccccc21 (stereo not given),Percent Effect,"30.3 µM, […]",-7.148%
Cc1nnc(NC(=O)CN2CCCC(c3ccn[nH]3)C2)s1 (stereo not given),Percent Effect,"30.3 µM, […]",-18.19%
Cc1cc(C2CCCN(CC(=O)Nc3nc4c(s3)CCC4)C2)n[nH]1 (stereo not given),Percent Effect,"30.3 µM, […]",34.8%
O=C(CN1CCCC(c2ccn[nH]2)C1)Nc1nncs1 (stereo not given),Percent Effect,"30.3 µM, […]",11.72%
O=C(CN1CCCC(c2ccn[nH]2)C1)Nc1nc2c(s1)CCCC2 (stereo not given),Percent Effect,"30.3 µM, […]",57.39%
CN(C)CCN1C(=O)CC[C@@H]2[C@H]1CCN2C(=O)c1ccc(C#N)cc1.O=C(O)C(F)(F)F,Percent Effect,"30.3 µM, […]",2.551%
CCc1ccc(CN(CCCn2ccnc2)Cc2ccc(C)s2)o1.O=C(O)CC(O)(CC(=O)O)C(=O)O,Percent Effect,"30 µM, 30.03 µM",12.85%
Cc1ccc(CN(CCCn2ccnc2)Cc2c[nH]cn2)s1.O=C(O)CC(O)(CC(=O)O)C(=O)O,Percent Effect,"30 µM, 30.03 µM",29.23%
CC(NC(=O)N(C)Cc1ccsc1)c1ccc2c(c1)OCO2 (stereo not given),Percent Effect,"30 µM, 30.03 µM",29.16%
O=C(Nc1nncs1)NC1CCOc2ccccc21 (stereo not given),Percent Effect,"30 µM, 30.03 µM",-9.341%
Cn1cc(CN2CC[C@H]3O[C@@H](COCc4cccnc4)CC[C@H]32)cn1.O=C(O)C(F)(F)F.O=C(O)C(F)(F)F,Percent Effect,"30.3 µM, […]",18.07%
O=C(COc1ccccc1)NCC1CCN(Cc2ccsc2)CC1,Percent Effect,"30.3 µM, […]",8.301%
CCCS(=O)(=O)N1C[C@@H]2CN(Cc3ccoc3)CCO[C@@H]2C1.O=C(O)C(F)(F)F,Percent Effect,"30.3 µM, […]",15.12%
Cc1ccc(OCCCC(=O)Nc2nonc2C)cc1C,Percent Effect,"30.3 µM, […]",1.215%
Cc1ccsc1CCNC(=O)CCC(=O)NC1CCCC1,Percent Effect,"30.3 µM, […]",16.22%
Cc1ncsc1-c1nc(-c2cccc(CN3CCOCC3)c2)no1,Percent Effect,"30.3 µM, […]",19.67%
Cc1nnsc1-c1nnc2sc(C(C)C)nn12,Percent Effect,"30.3 µM, […]",39.28%
Cc1nnsc1-c1nnc2sc(C3CCC3)nn12,Percent Effect,"30.3 µM, […]",11.99%
Cc1nn2c(-c3snnc3C)nnc2s1,Percent Effect,"30.3 µM, […]",93.73%
CCN1CCN(Cc2ccnc(-c3cccnc3)n2)CC1.O=C(O)CC(O)(CC(=O)O)C(=O)O,Percent Effect,"30 µM, 30.03 µM",7.725%
Cc1ncsc1C(=O)N(C)Cc1ccsc1,Percent Effect,30 µM,23.48%
CCc1nc(NCC(=O)N2CCOCC2)c2c(n1)c(C)nn2CC,Percent Effect,"30 µM, 30.03 µM",6.056%
